Results taken from PubChem BioAssay (NCATS).
Results filed as inconclusive are left out. Calls of active or inactive are those of the source. The call rests on the fitted dose curve; in most records, active means well fitted curve in the direction sought with a large enough effect; inconclusive means small, poorly fitted or top-dose-only effect, or another doubt; inactive means no such curve, though single readings can be large; an effect the other way counts as inactive or inconclusive.

What was measured:
[1] = target: ATP-dependent 6-phosphofructokinase (Trypanosoma brucei brucei) (UniProt O15648); assay: qHTS Assay to Find Inhibitors of T. brucei phosphofructokinase: hit validation (AID 492961);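 further: luminescence reports ADP formed as PFK phosphorylates fructose-6-phosphate with ATP; on the % scale 0 is the no-effect control and ±100 the full control effect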
Sequence of ATP-dependent 6-phosphofructokinase (Trypanosoma brucei brucei) (O15648 whole entry, looked up): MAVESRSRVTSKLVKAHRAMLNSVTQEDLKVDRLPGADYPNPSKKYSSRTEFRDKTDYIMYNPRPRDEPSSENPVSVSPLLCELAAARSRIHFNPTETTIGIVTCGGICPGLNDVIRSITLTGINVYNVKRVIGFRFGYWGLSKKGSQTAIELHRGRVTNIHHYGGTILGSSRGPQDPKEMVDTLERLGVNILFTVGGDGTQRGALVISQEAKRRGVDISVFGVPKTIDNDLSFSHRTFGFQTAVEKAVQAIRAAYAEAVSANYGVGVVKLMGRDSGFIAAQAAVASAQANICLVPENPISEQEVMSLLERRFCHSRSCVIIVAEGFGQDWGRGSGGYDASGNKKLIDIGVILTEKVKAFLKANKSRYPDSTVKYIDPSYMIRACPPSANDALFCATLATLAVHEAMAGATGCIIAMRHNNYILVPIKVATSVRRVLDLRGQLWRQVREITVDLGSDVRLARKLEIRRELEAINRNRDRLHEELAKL
How it was run: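 In this biochemical qHTS validation, titrated compounds were tested against 1.25 nM PFK with 0.1 mM ATP and 0.5 mM F6P. Percent activity came from controls lacking or containing enzyme.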

[2] = target: Ubiquitin carboxyl-terminal hydrolase 1 (Homo sapiens) (UniProt O94782); assay: Inhibitors of USP1/UAF1: Pilot qHTS (AID 504865);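 further: rhodamine fluorescence freed from ubiquitin-rhodamine substrate followed over time; top concentration of the series differs between compounds; on the % scale 0 is the no-effect control and ±100 the full control effect; nearly all actives have a fitted effect of over 35% in size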
Sequence of Ubiquitin carboxyl-terminal hydrolase 1 (Homo sapiens) (O94782 whole entry, looked up): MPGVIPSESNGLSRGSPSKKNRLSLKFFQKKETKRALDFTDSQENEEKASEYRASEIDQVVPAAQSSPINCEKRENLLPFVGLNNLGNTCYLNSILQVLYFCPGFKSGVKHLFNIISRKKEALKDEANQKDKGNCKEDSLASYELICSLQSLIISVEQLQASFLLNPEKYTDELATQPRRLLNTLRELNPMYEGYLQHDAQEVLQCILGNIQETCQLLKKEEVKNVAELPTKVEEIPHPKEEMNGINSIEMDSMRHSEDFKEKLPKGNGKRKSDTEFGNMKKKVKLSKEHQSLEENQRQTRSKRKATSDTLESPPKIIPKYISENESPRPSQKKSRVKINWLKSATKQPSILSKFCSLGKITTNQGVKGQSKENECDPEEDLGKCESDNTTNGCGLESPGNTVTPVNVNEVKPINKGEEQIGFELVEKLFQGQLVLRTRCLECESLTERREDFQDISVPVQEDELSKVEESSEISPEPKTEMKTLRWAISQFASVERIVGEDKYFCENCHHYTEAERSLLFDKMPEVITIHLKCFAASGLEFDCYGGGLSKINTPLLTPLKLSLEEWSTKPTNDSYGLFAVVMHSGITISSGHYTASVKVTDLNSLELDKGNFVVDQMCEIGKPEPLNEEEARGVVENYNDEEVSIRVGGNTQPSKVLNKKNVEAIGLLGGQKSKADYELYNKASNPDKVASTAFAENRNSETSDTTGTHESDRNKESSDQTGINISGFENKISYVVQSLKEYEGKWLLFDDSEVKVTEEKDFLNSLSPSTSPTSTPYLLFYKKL
How it was run: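 In 50mM HEPES pH 7.8 containing 0.5mM EDTA, 1mM TCEP, 0.1 mg/ml BSA and 0.01% Tween-20, 1nM USP1/UAF1 is exposed to compound for 15 min, then Ub-Rho (150nM final) is added and fluorescence is read over time.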

[3] = target: Luciferin 4-monooxygenase (Photinus pyralis) (UniProt P08659); assay: Biochemical firefly luciferase enzyme assay for NPC (AID 624030);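 further: purified P. pyralis luciferase at 10 nM with luciferin and ATP substrate; 0% = DMSO and -100% = full luciferase inhibition by PTC124 control; nearly all actives have a fitted effect of over 70% in size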
Sequence of Luciferin 4-monooxygenase (Photinus pyralis) (P08659 whole entry, looked up): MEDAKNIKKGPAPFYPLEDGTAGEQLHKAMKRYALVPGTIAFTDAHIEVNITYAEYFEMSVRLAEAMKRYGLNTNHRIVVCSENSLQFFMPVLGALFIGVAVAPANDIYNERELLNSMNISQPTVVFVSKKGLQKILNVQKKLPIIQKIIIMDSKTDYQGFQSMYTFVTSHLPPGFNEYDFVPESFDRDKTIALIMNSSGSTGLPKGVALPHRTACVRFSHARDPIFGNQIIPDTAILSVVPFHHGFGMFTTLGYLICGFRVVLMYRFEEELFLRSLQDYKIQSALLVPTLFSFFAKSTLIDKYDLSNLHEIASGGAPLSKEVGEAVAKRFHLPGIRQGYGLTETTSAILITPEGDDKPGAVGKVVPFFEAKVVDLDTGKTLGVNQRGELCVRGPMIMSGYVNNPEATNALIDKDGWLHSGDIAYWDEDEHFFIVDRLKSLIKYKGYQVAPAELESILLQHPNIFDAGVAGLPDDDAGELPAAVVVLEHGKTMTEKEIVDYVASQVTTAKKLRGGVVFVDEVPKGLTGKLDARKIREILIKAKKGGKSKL
How it was run: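 Direct inhibition of firefly luciferase enzyme (10 nM final, 50 mM Tris Acetate) assessed by luminescence within 5 minutes. Percent activity scaled between DMSO and PTC124 positive control, with concentration-effect curves classified by fit quality and response.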

[4] = S16 Schwann cell viability assay (CellTiter-Glo assay) (AID 624031);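 further: cellular ATP luminescence as a viability measure; plate controls were DMSO-treated cells for no effect and cell-free wells for full effect; nearly all actives have a fitted effect of over 70% in size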
How it was run: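 Native S16 rat Schwann cells in DMEM/10% FBS without phenol red were incubated overnight, then exposed to compounds for 24 h at 37 °C/5% CO2. Viability was read as ATP luminescence (CellTiter-Glo), normalized to no-cell wells and DMSO (0%).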

[5] = S16 Schwann cell PMP22 intronic element firefly luciferase assay (AID 624032);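 further: plate controls were DMSO for no effect and PTC124 positive control mean for full effect; nearly all actives have a fitted effect of over 30% in size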
How it was run: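 Luciferase reporter of PMP22 intronic-element expression in stably transfected S16 rat Schwann cells, read by ONE-Glo luminescence after 24 h compound exposure at 37 C. Activity scaled between DMSO (0%) and positive-control PTC124; concentration-effect curves quality-classified.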

[6] = qHTS profiling for inhibitors of Plasmodium falciparum proliferation (AID 504749);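 further: 0% = DMSO vehicle and full inhibition = artemisinin control; nearly all actives have a fitted effect of over 60% in size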; conditions: P. falciparum in erythrocytes, SYBR Green DNA, 72 h, at 28.7 µM (top of the series)
How it was run: (§1)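 Infected RBCs, 0.3% parasitemia/2.5% Hct final; cpd 72 h, 37 C, 5% CO2; lysis buffer with saponin/triton/SYBR Green I, o/n RT dark; FI 485/535; norm. to artemisinin (0.29 uM) and DMSO.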

3D7 = assay: as above; conditions: P. falciparum in erythrocytes, SYBR Green DNA, 72 h; series mostly up to 28.7 µM
How it was run: as §1

7G8 = assay: as above; conditions: P. falciparum in erythrocytes, SYBR Green DNA, 72 h; series mostly up to 28.7 µM
How it was run: as §1

AA1029 = assay: as above; conditions: P. falciparum in erythrocytes, SYBR Green DNA, 72 h; series mostly up to 28.7 µM
How it was run: as §1

AS120 = assay: as above; conditions: P. falciparum in erythrocytes, SYBR Green DNA, 72 h; series mostly up to 28.7 µM
How it was run: as §1

ATS189 = assay: as above; conditions: P. falciparum in erythrocytes, SYBR Green DNA, 72 h; series mostly up to 28.7 µM
How it was run: as §1

ATS95 = assay: as above; conditions: P. falciparum in erythrocytes, SYBR Green DNA, 72 h; series mostly up to 28.7 µM
How it was run: as §1

C2A = assay: as above; conditions: P. falciparum in erythrocytes, SYBR Green DNA, 72 h; series mostly up to 28.7 µM
How it was run: as §1

CP185 = assay: as above; conditions: P. falciparum in erythrocytes, SYBR Green DNA, 72 h; series mostly up to 28.7 µM
How it was run: as §1

CP191 = assay: as above; conditions: P. falciparum in erythrocytes, SYBR Green DNA, 72 h; series mostly up to 28.7 µM
How it was run: as §1

CP192 = assay: as above; conditions: P. falciparum in erythrocytes, SYBR Green DNA, 72 h; series mostly up to 28.7 µM
How it was run: as §1

CP194 = assay: as above; conditions: P. falciparum in erythrocytes, SYBR Green DNA, 72 h; series mostly up to 28.7 µM
How it was run: as §1

CP201 = assay: as above; conditions: P. falciparum in erythrocytes, SYBR Green DNA, 72 h; series mostly up to 28.7 µM
How it was run: as §1

CP203 = assay: as above; conditions: P. falciparum in erythrocytes, SYBR Green DNA, 72 h; series mostly up to 28.7 µM
How it was run: as §1

CP211 = assay: as above; conditions: P. falciparum in erythrocytes, SYBR Green DNA, 72 h; series mostly up to 28.7 µM
How it was run: as §1

CP215 = assay: as above; conditions: P. falciparum in erythrocytes, SYBR Green DNA, 72 h; series mostly up to 28.7 µM
How it was run: as §1

CP217 = assay: as above; conditions: P. falciparum in erythrocytes, SYBR Green DNA, 72 h; series mostly up to 28.7 µM
How it was run: as §1

CP237 = assay: as above; conditions: P. falciparum in erythrocytes, SYBR Green DNA, 72 h; series mostly up to 28.7 µM
How it was run: as §1

CP238 = assay: as above; conditions: P. falciparum in erythrocytes, SYBR Green DNA, 72 h; series mostly up to 28.7 µM
How it was run: as §1

CP247 = assay: as above; conditions: P. falciparum in erythrocytes, SYBR Green DNA, 72 h; series mostly up to 28.7 µM
How it was run: as §1

CP250 = assay: as above; conditions: P. falciparum in erythrocytes, SYBR Green DNA, 72 h; series mostly up to 28.7 µM
How it was run: as §1

CP252 = assay: as above; conditions: P. falciparum in erythrocytes, SYBR Green DNA, 72 h; series mostly up to 28.7 µM
How it was run: as §1

CP256 = assay: as above; conditions: P. falciparum in erythrocytes, SYBR Green DNA, 72 h; series mostly up to 28.7 µM
How it was run: as §1

CP260 = assay: as above; conditions: P. falciparum in erythrocytes, SYBR Green DNA, 72 h; series mostly up to 28.7 µM
How it was run: as §1

CP262 = assay: as above; conditions: P. falciparum in erythrocytes, SYBR Green DNA, 72 h; series mostly up to 28.7 µM
How it was run: as §1

CP265 = assay: as above; conditions: P. falciparum in erythrocytes, SYBR Green DNA, 72 h; series mostly up to 28.7 µM
How it was run: as §1

CP266 = assay: as above; conditions: P. falciparum in erythrocytes, SYBR Green DNA, 72 h; series mostly up to 28.7 µM
How it was run: as §1

CP268 = assay: as above; conditions: P. falciparum in erythrocytes, SYBR Green DNA, 72 h; series mostly up to 28.7 µM
How it was run: as §1

CP269 = assay: as above; conditions: P. falciparum in erythrocytes, SYBR Green DNA, 72 h; series mostly up to 28.7 µM
How it was run: as §1

CP286 = assay: as above; conditions: P. falciparum in erythrocytes, SYBR Green DNA, 72 h; series mostly up to 28.7 µM
How it was run: as §1

CP291 = assay: as above; conditions: P. falciparum in erythrocytes, SYBR Green DNA, 72 h; series mostly up to 28.7 µM
How it was run: as §1

CP297 = assay: as above; conditions: P. falciparum in erythrocytes, SYBR Green DNA, 72 h; series mostly up to 28.7 µM
How it was run: as §1

CP305 = assay: as above; conditions: P. falciparum in erythrocytes, SYBR Green DNA, 72 h; series mostly up to 28.7 µM
How it was run: as §1

CP315 = assay: as above; conditions: P. falciparum in erythrocytes, SYBR Green DNA, 72 h; series mostly up to 28.7 µM
How it was run: as §1

CP325 = assay: as above; conditions: P. falciparum in erythrocytes, SYBR Green DNA, 72 h; series mostly up to 28.7 µM
How it was run: as §1

CP329 = assay: as above; conditions: P. falciparum in erythrocytes, SYBR Green DNA, 72 h; series mostly up to 28.7 µM
How it was run: as §1

CP335 = assay: as above; conditions: P. falciparum in erythrocytes, SYBR Green DNA, 72 h; series mostly up to 28.7 µM
How it was run: as §1

DFO2036 = assay: as above; conditions: P. falciparum in erythrocytes, SYBR Green DNA, 72 h; series mostly up to 28.7 µM
How it was run: as §1

DIV14 = assay: as above; conditions: P. falciparum in erythrocytes, SYBR Green DNA, 72 h; series mostly up to 28.7 µM
How it was run: as §1

DIV17 = assay: as above; conditions: P. falciparum in erythrocytes, SYBR Green DNA, 72 h; series mostly up to 28.7 µM
How it was run: as §1

DIV30 = assay: as above; conditions: P. falciparum in erythrocytes, SYBR Green DNA, 72 h; series mostly up to 28.7 µM
How it was run: as §1

Dd2 = assay: as above; conditions: P. falciparum in erythrocytes, SYBR Green DNA, 72 h; series mostly up to 28.7 µM
How it was run: as §1

ECU = assay: as above; conditions: P. falciparum in erythrocytes, SYBR Green DNA, 72 h; series mostly up to 28.7 µM
How it was run: as §1

FAB9 = assay: as above; conditions: P. falciparum in erythrocytes, SYBR Green DNA, 72 h; series mostly up to 28.7 µM
How it was run: as §1

GB4 = assay: as above; conditions: P. falciparum in erythrocytes, SYBR Green DNA, 72 h; series mostly up to 28.7 µM
How it was run: as §1

HB3 = assay: as above; conditions: P. falciparum in erythrocytes, SYBR Green DNA, 72 h; series mostly up to 28.7 µM
How it was run: as §1

ICS = assay: as above; conditions: P. falciparum in erythrocytes, SYBR Green DNA, 72 h; series mostly up to 28.7 µM
How it was run: as §1

JCK = assay: as above; conditions: P. falciparum in erythrocytes, SYBR Green DNA, 72 h; series mostly up to 28.7 µM
How it was run: as §1

N140 = assay: as above; conditions: P. falciparum in erythrocytes, SYBR Green DNA, 72 h; series mostly up to 28.7 µM
How it was run: as §1

P93_24 = assay: as above; conditions: P. falciparum in erythrocytes, SYBR Green DNA, 72 h; series mostly up to 28.7 µM
How it was run: as §1

P94_40 = assay: as above; conditions: P. falciparum in erythrocytes, SYBR Green DNA, 72 h; series mostly up to 28.7 µM
How it was run: as §1

PAD = assay: as above; conditions: P. falciparum in erythrocytes, SYBR Green DNA, 72 h; series mostly up to 28.7 µM
How it was run: as §1

PC15 = assay: as above; conditions: P. falciparum in erythrocytes, SYBR Green DNA, 72 h; series mostly up to 28.7 µM
How it was run: as §1

PC26 = assay: as above; conditions: P. falciparum in erythrocytes, SYBR Green DNA, 72 h; series mostly up to 28.7 µM
How it was run: as §1

CO/N=C(/C(=O)N[C@@H]1C(=O)N2C(C(=O)O)=C(C[n+]3ccc(N)n3CCO)CS[C@H]12)c1csc(N)n1
inactive: Potency [1] | Potency [2] | Potency [3] | Potency [4] | Potency [5] | activity, negative = inhibition ([6]; parasite line A) 0.303% | activity, negative = inhibition ([6]; parasite line B) 9.51% | Potency (3D7) | Potency (7G8) | Potency (AA1029) | Potency (AS120) | Potency (ATS189) | Potency (ATS95) | Potency (C2A) | Potency (CP185) | Potency (CP191) | Potency (CP192) | Potency (CP194) | Potency (CP201) | Potency (CP203) | Potency (CP211) | Potency (CP215) | Potency (CP217) | Potency (CP237) | Potency (CP238) | Potency (CP247) | Potency (CP250) | Potency (CP252) | Potency (CP256) | Potency (CP260) | Potency (CP262) | Potency (CP265) | Potency (CP266) | Potency (CP268) | Potency (CP269) | Potency (CP286) | Potency (CP291) | Potency (CP297) | Potency (CP305) | Potency (CP315) | Potency (CP325) | Potency (CP329) | Potency (CP335) | Potency (DFO2036) | Potency (DIV14) | Potency (DIV17) | Potency (DIV30) | Potency (Dd2) | Potency (ECU) | Potency (FAB9) | Potency (GB4) | Potency (HB3) | Potency (ICS) | Potency (JCK) | Potency (N140) | Potency (P93_24) | Potency (P94_40) | Potency (PAD) | Potency (PC15) | Potency (PC26)
